Bioassay records: PubChem BioAssay, several laboratories
In the library only some 2.7% were active in any assay of this set; here they are far more common.
SKN-1 inh: blocks SKN-1 activity in C. elegans; C. elegans VP596 Pgst-4::GFP/RFP ratio, acrylamide-induced, 24 h; inhibition, % at 21.8 µM; 360,000 tested, 0.49% active; AID 624304;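 active = interference check ratio from 0.5 to 1.5 plus GFP to RFP signal ratio inhibition reaching or exceeding a fixed threshold, cut at about 30% in these data, passing the limit was not always enough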
NRP1-CendR mod: alters CendR peptide binding to human NRP-1 | FAM-RPARPAR peptide binding to NRP-1, fluorescence polarization | O14786 | 360,000 tested, 0.85% active | inhibition, % at 25 µM;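 active = inhibition or corrected inhibition above about 18%, plus a signal ratio from 0.5 to 1.5, limit read from the data, passing the limit was not always enough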
ATG4B inh: blocks human ATG4B protease cleavage of LC3 substrate; Q9Y4P1; ATG4B cleavage of LC3-PLA2, NBD-HPC fluorescence, 1 h; inhibition, % at 8.33 µM; 340,000 tested, 0.51% active; in the data active = inhibition above about 40%
Target sequence (Q9Y4P1 whole entry, looked up): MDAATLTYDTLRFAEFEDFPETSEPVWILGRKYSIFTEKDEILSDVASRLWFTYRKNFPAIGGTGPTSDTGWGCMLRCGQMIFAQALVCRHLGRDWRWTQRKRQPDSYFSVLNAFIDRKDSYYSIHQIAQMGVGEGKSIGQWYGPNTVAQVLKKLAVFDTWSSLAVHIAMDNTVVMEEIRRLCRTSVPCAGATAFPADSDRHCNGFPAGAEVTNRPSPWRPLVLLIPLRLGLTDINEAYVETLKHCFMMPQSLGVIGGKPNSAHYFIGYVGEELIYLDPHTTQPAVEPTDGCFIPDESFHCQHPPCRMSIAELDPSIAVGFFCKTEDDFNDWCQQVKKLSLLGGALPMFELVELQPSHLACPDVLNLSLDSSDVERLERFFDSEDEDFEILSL
CFTR F508del cor: correctors of CFTR F508del function in bronchial epithelial cells | CFBE cells, YFP halide quenching; stimulated with forskolin plus potentiator P3; % fluorescence drop versus neutral controls | activity (quench increase), % at 7.58 µM | 350,000 tested, 0.36% active;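 active = mean added fluorescence quench of at least 8% versus neutral control, with both replicates also reaching 8%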;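 also: cells transiently co-express mutant CFTR-F508del with the halide-sensitive YFP; corrector assay measuring rescue of mutant channel to the surface after 24 h compound exposure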
MPTP inh: inhibitors of mitochondrial permeability transition pore; inhibition, % at 10 µM; 360,000 tested, 1.4% active; isolated mouse mitochondria, Ca2+ swelling absorbance, 30 min;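 active = inhibition of 50% or more, scaled per plate between neutral and stimulator controls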;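 also: 0% = DMSO wells given calcium and 100% = 1 mM EGTA wells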
Rh123 counter: membrane potential counter-screen of mitochondrial pore inhibitors; shares compounds with MPTP inh; isolated mitochondria, Rhodamine 123 fluorescence; inhibition, % at 10 µM; 5,000 tested, 78% active; AID 624504; in the data active = inhibition above about 22%;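 also: 0% = DMSO vehicle and 100% = positive control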
MPTP abs DR: dose response confirmation of mitochondrial permeability transition pore inhibitors | shares compounds with MPTP inh | isolated mitochondria swelling, absorbance | IC50, µM | 780 tested, 58% active; in the data active = IC50 below about 20 µM
MPTP cs DR: MPTP inhibitor counter-screen activity, dose response. isolated mitochondria counterscreen, fluorescence read-out. 780 tested, 49% active. shares compounds with MPTP inh. IC50, µM. AID 651564; in the data active = IC50 below about 80 µM
* marks the source's active call; other numbers are inactive results; i = inactive; . = no result given.

SMILES	SKN-1 inh	NRP1-CendR mod	ATG4B inh	CFTR F508del cor	MPTP inh	Rh123 counter	others
Cc1cc(=O)[nH]c(SCC(=O)C23CC4CC(CC(C4)C2)C3)c1C#N	-1	10	2	.	85*	84*
CCCc1ccc(Oc2cn[nH]c2-c2ccc(O)cc2O)cc1	2	-1	17	.	64*	39*
CCCC(C)NC(=O)COc1ccc(Sc2ccc(OCC(=O)NC(C)CCC)cc2)cc1 (stereo not given)	6	-14	-4	4	78*	34*
Cc1ccc2nc(NC(=O)C3CCN(S(=O)(=O)c4cc([N+](=O)[O-])ccc4Cl)CC3)sc2c1	7	5	-2	2	97*	69*
CN1CCN(CC(=O)N2c3ccccc3C(C)(c3ccc(Cl)cc3)CC2(C)C)CC1 (stereo not given)	-1	8	-5	.	75*	-3	MPTP abs DR=19*;MPTP cs DR=>80
CCN(CC)S(=O)(=O)c1cccc(NC(=O)CCSc2ccc(Cl)cc2)c1	4	6	13	.	76*	85*
COc1ccccc1C#Cc1ccc2c(c1)[C@@H]1[C@@H](CCN1C(=O)CN1CCOCC1)[C@@H](CO)N2	.	.	.	-2	.	.
O=S(=O)(c1ccccc1F)N1CC[C@@H]2[C@@H](CO)Nc3ccc(C4=CCCCC4)cc3[C@@H]21	.	.	.	2	.	.
CO[C@@H](CN(C)C(=O)c1ccccc1F)[C@@H](C)CN([C@H](C)CO)S(=O)(=O)c1ccc(C)cc1	.	.	.	0	.	.
CCCC(=O)N1CCN(c2ccc(NC(=S)NC(=O)c3cccc(C)c3)cc2)CC1	5	11	-3	3	77*	56*
Cc1ccc(Cl)cc1-c1cc(C(=O)NCc2cc(C(F)(F)F)cc(C(F)(F)F)c2)[nH]n1	-1	3	.	-2	96*	83*
O=C(C[C@@H]1CC[C@@H](NS(=O)(=O)c2ccccc2F)[C@H](CO)O1)NCCCN1CCOCC1	.	.	.	2	.	.
COC(=O)c1c(NC(=O)c2ccc(C(=O)c3ccccc3)cc2)sc2c1CC(C)(C)NC2(C)C	-3	-2	.	0	2	.
CSCCC(NC(=O)c1ccc(Cl)cc1)C(=O)OCC(=O)Nc1ccc(C#N)cc1 (stereo not given)	-12	0	-6	.	50*	44*
Cc1c(/C=N/Nc2nc3ccccc3[nH]2)c2ccccc2n1C	7	-8	-34	-9	1	.
COc1ccc(S(=O)(=O)Nc2ccc3c(c2)C(=O)N([C@H](C)CO)C[C@H](C)[C@@H](CN(C)Cc2ccc(C(F)(F)F)cc2)O3)cc1	.	.	.	0	.	.
COc1ccc(C(=O)N2CCN(c3nc(C4CC4)nc4sc(C)c(C)c34)CC2)cc1	18	5	30	0	1	.
C[C@H](CO)N1C[C@H](C)[C@@H](CN(C)Cc2cccc(C(=O)Nc3ccccc3N)c2)OCc2ccccc2-c2c(n(C)c3ccccc23)C1=O	.	.	.	2	.	.
C[C@H]1CN([C@@H](C)CO)C(=O)Cc2cc(NC(=O)CCN3CCOCC3)ccc2O[C@H]1CN(C)C(=O)NC1CCCCC1	.	.	.	2	.	.
O=C(NCc1cccs1)c1ccc(-c2ccc(F)c(F)c2)c2ccoc12	16	-9	.	1	1	.
COC(=O)CCC(=O)OC1(C)C(=O)C=C2C=C(c3ccsc3)OC=C2C1=O (stereo not given)	3	-48	36	.	3	.
O=[N+]([O-])c1ccc(/C=N/NC(=S)Nc2ccc(Cl)cc2Cl)s1	-2	-25	-7	-2	52*	61*
Cc1cccc(C)c1-n1c(C)cc(/C=N/NC(=O)CSc2ncccn2)c1C	11	0	7	2	89*	-6	MPTP abs DR=i;MPTP cs DR=50*
CCc1nc(SCc2ccc(OCC(C)C)cc2)n[nH]1	4	-1	-1	-1	86*	67*
c1ccc(CN2CCN(CCOCCOc3cccc4ccccc34)CC2)cc1	-17	2	-9	-2	82*	0	MPTP abs DR=i;MPTP cs DR=74*
SMILES	SKN-1 inh	NRP1-CendR mod	ATG4B inh	CFTR F508del cor	MPTP inh	Rh123 counter	others
Cc1nn(-c2ccccc2)c(Cl)c1/C=C1\SC(=S)NC1=O	9	-173	3	.	54*	66*
C/C(=N\N=C(N)N)c1cccc(Cl)c1	-16	3	0	.	55*	6	MPTP abs DR=16*;MPTP cs DR=68*
Cc1nc2ccccc2n1Cc1ccc(Br)cc1	-4	12	-11	0	93*	96*
Cc1ccc(S(=O)(=O)Nc2ccc3c(c2)CC(=O)N([C@H](C)CO)C[C@H](C)[C@@H](CN(C)Cc2ccc(Cl)c(Cl)c2)O3)cc1	.	.	.	7	.	.
COc1cccc2c1C(=O)c1c(O)c3c(c(O)c1C2=O)C[C@@](O)(C(=O)CO)C[C@@H]3O[C@H]1C[C@H](N)[C@@H](O)[C@H](C)O1	68	142	-14	.	10	.
C[C@@H]1CN([C@@H](C)CO)C(=O)Cc2cc(NC(=O)c3ccncc3)ccc2O[C@H]1CN(C)S(=O)(=O)c1cccs1	.	.	.	0	.	.
COc1ccc(CN2C(=O)CS/C2=N/N=C/c2cccs2)cc1	7	6	-1	2	82*	62*
CC(=O)N(C)C[C@@H]1Oc2ncc(-c3ccccc3F)cc2C(=O)N([C@@H](C)CO)C[C@H]1C	.	.	.	-2	.	.
COc1ccc(OCC(=O)Nc2ccc(C(=O)Nc3ccccc3C(=O)O)cc2)cc1	-7	-25	6	0	2	.
COCCN(CCOC)S(=O)(=O)c1ccc(C(=O)Nc2nc(-c3ccccc3)c(C(=O)c3ccccc3)s2)cc1	4	-7	-7	.	2	.
Nc1ccc(Br)cc1Br	15	1	17	-5	-1	.
S=C(Nc1ccccc1)Nc1ccc(OCc2ccc(Cl)cc2Cl)cc1	-2	7	2	.	85*	89*
COc1ccc(-c2csc(NC(=S)NC(=O)/C=C/c3ccc(C(C)C)cc3)n2)cc1OC	1	14	-7	1	3	.
CN(C)C(=O)c1cccc(-c2ccccc2[C@H]2[C@@H](C#N)N(C(=O)C3CC3)[C@H]2CO)c1	.	.	.	1	.	.
CCc1ccc(-c2cc3c(=O)n(CC(=O)NCCCN4CCC(Cc5ccccc5)CC4)nc(C)n3n2)cc1	-6	-9	-6	0	98*	-3	MPTP abs DR=3*;MPTP cs DR=>80
COC(=O)C[C@@H]1CC[C@H]2[C@@H](COc3ccc(NC(=O)c4cc(F)cc(F)c4)cc3C(=O)N2C)O1	.	.	.	-1	.	.
COc1cc(CNC(=O)c2cc(-c3cc(F)ccc3OCC3CCCO3)n[nH]2)cc(OC)c1 (stereo not given)	-6	11	.	-1	0	.
CN1CCN(CC#CCn2c3ccccc3c3ccccc32)CC1	-4	0	5	-2	86*	-17	MPTP abs DR=i;MPTP cs DR=>80
